Among all 310,000 compounds or so, about 1,600 (0.52%) were called active.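 The calls were made as follows: active = activation above the mean of controls blocked by dofetilide plus 5 SD; inactive = the rest.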 Shown is part of a subset that was picked to be rich in actives.
Target: Voltage-gated inwardly rectifying potassium channel KCNH2 (Homo sapiens) (UniProt Q12809)
Assay: compounds relieving dofetilide block of hERG – cell-based, CHO-hERG, FluxOR thallium flux, dofetilide IC70, primary screen (AID 1511);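 also: thallium influx through hERG after potassium depolarization seen as dye fluorescence rise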
Details: dofetilide IC70 present, at 10 µM, active compounds read high

Voltage-gated inwardly rectifying potassium channel KCNH2 (Homo sapiens), sequence (Q12809 whole entry, looked up): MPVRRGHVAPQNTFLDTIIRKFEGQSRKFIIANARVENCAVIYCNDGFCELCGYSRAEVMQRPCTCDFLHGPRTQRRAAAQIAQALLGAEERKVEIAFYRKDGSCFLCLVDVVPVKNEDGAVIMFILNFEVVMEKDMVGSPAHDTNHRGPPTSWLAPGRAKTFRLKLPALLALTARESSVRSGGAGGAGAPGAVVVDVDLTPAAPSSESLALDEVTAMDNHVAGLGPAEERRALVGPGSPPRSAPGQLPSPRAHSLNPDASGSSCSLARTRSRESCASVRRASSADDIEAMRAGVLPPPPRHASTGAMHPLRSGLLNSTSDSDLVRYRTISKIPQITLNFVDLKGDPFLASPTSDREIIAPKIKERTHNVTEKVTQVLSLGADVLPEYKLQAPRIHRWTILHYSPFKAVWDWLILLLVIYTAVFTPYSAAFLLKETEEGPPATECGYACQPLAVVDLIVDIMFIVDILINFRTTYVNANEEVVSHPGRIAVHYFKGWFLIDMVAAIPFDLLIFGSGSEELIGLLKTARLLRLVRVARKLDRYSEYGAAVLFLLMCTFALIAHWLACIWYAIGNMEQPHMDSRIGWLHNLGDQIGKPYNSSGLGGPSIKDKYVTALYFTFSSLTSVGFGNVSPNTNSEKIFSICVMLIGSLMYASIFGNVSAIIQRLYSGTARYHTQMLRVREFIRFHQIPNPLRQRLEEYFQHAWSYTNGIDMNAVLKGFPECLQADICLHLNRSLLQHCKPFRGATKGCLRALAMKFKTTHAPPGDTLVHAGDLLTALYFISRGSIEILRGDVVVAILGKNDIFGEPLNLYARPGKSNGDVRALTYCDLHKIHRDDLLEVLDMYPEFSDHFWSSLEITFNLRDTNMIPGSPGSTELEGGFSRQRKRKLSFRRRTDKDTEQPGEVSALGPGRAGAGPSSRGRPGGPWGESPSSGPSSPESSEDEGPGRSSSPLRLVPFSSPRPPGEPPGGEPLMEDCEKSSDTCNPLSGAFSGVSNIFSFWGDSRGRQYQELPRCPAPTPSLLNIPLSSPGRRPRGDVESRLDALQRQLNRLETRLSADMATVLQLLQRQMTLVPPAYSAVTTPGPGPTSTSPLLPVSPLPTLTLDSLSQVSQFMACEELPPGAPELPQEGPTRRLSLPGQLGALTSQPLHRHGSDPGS

Row | SMILES | activation (rescue from dofetilide block), less the hit threshold
1 | CC(C)NC(=O)CCCn1c(=S)[nH]c2cc3c(cc2c1=O)OCO3 | -9.07% (inactive)
2 | O=C(O)c1cccc(N2C(=O)Nc3ccccc3N2O)c1 | 5.69% (active)
3 | COc1ccc(CNC(=O)[C@@H]2CC=C[C@@H]3CCN(C4CC4)C(=O)[C@@H]32)cc1 | -7.13% (inactive)
4 | O=C(COC(=O)c1cc(S(=O)(=O)N2CCCCC2)ccc1Cl)NCc1ccco1 | -13.9% (inactive)
5 | COc1cc(C(=O)Nn2c(O)c(C3=c4ccccc4=NC3=O)sc2=S)ccc1O | -14.6% (inactive)
6 | CCCCn1c(=S)[nH]c2ncccc2c1=O | -2.34% (inactive)
7 | O=S(=O)(NCCCc1ccccc1)c1ccc(Br)cc1 | -3.29% (inactive)
8 | Cc1nc(N2CCOCC2)sc1C(=O)NN | 4.6% (active)
9 | S=C(Cc1ccc(Cl)cc1)N1CCOCC1 | -11.3% (inactive)
10 | COc1ccc(S(=O)(=O)NCC(c2ccco2)N2CCOCC2)cc1 (stereo unspecified) | -10.9% (inactive)
11 | CCN(CC)C(=O)CSc1nnc(C2CCCCC2)o1 | -6.69% (inactive)
12 | O=C1CCCc2c1nc(-c1cccc(Cl)c1)n2O | -10.5% (inactive)
13 | Clc1cccc(N=C2NN=C(c3ccc4c(c3)OCCO4)CS2)c1 | -12.5% (inactive)
14 | Cc1n[nH]c(=O)c2c(NC(=O)COC(=O)c3ncc(Cl)c(Cl)c3Cl)oc(C)c12 | -12.6% (inactive)
15 | O=C(Cn1c(=O)sc2ccccc21)Nc1nc2c(s1)CCCC2 | -3.68% (inactive)
16 | Cc1cc(Cl)ccc1NNC(=O)c1snnc1C | -9.34% (inactive)
17 | Cc1cc(OC(=O)c2c(Cl)cccc2Cl)nc(C)n1 | -14.7% (inactive)
18 | COc1ccc(S(=O)(=O)N2CCOC2CNC(=O)C(=O)NCc2ccncc2)cc1OC (stereo unspecified) | -6.76% (inactive)
19 | Cn1c(SCC(=O)N2CCOCC2)nnc1-c1ccc2ncccc2c1 | -4.81% (inactive)
20 | Cc1cc(C)c2nc(NC(=O)C3CCCO3)sc2c1 (stereo unspecified) | 5.12% (active)
21 | FC(F)(F)c1ccnc(Oc2ccc(C3=NCCS3)cc2)c1 | -5.42% (inactive)

Row | SMILES | activation (rescue from dofetilide block), less the hit threshold
22 | COc1ccc(N2CCN(c3ccc([N+](=O)[O-])nc3)CC2)cc1 | 7.73% (active)
23 | CCCCCC1CCC(c2nnc(SCC(C)=O)o2)CC1 (stereo unspecified) | 5.95% (active)
24 | COC(=O)[C@H](CC(C)C)NC(=O)N1CCCCC1C (stereo partly specified) | -7.74% (inactive)
25 | CN(C)c1cc(N)c2ccccc2n1 (tested in a mixture with another compound) | 5% (active)
26 | NS(=O)(=O)c1ccc(CNC(=O)c2ccc(Cl)cc2[N+](=O)[O-])cc1 | -2.96% (inactive)
27 | C=CCc1cc(S(=O)(=O)c2ccc(O)c(CC=C)c2)ccc1O | -8.79% (inactive)
28 | Cc1cccc(Cn2cnc3c(N)c(C)c(C)cc32)c1 | -4.77% (inactive)
29 | Oc1ccc2ccccc2c1N=Nc1nccs1 | 29.7% (active)
30 | Cc1nc(-c2ccc(Cl)cc2)sc1C(=O)NN | -10.7% (inactive)
31 | Cc1ccc(NC(=O)c2cc([N+](=O)[O-])ccc2Cl)c(O)c1 | -3.14% (inactive)
32 | CCC1(C)Cc2c(sc3nc(SC)[nH]c(=O)c23)CO1 (stereo unspecified) | -9.23% (inactive)
33 | Cc1ccc(NC(=O)CSc2nnc(CNC(=O)c3ccccc3F)o2)cc1Cl | -8.43% (inactive)
34 | Cc1ccc(C(C)C)cc1OCC(=O)Nc1ccccc1N1CCCC1 | -20.3% (inactive)
35 | CCN(CC)CCCNC(=O)c1c(O)c2cc(F)cc3c2n(c1=O)C(C)CC3 (stereo unspecified) | -2.1% (inactive)
36 | CCOc1ccc(N=C2NC(=O)S/C2=C\c2ccc(O)cc2)cc1 | -4.52% (inactive)
37 | CS(=O)(=O)N(Cc1nc2sc3c(c2c(=O)[nH]1)CCCC3)C1CCCCC1 | -10.9% (inactive)
38 | CC12c3ccccc3C(c3ccccc31)C1C(=O)N(Cc3cccnc3)C(=O)C12 (stereo unspecified) | -9.37% (inactive)
39 | CCCCCN1CC(O)=C(c2ccccc2)C1=N | 5.35% (active)
40 | COc1cccc(CNCc2ccc3c(c2)OCO3)c1 | -1.37% (inactive)
41 | c1ccc(NCc2cccc3ccccc23)nc1 | -3.89% (inactive)
42 | CCCNCc1cc(OCC)c(OCC(=O)Nc2ccccc2)cc1Br | -25.3% (inactive)

Row | SMILES | activation (rescue from dofetilide block), less the hit threshold
43 | Cn1c(SCC(=O)N2CCOCC2)nnc1-c1ccc(NC(=O)c2ccccc2F)cc1 | 6.37% (active)
44 | C/C(CC(=O)Nc1ccc(Cl)cc1)=N\NC(=O)C(=O)NCCO | -8.82% (inactive)
45 | O=c1[nH]c(/C=C\c2cccc(C(F)(F)F)c2)nc(O)c1[N+](=O)[O-] | -0.14% (inactive)
46 | OC1CN=C2Sc3ccccc3N2C1 (stereo unspecified) | 4.61% (active)
47 | COc1ccc(-c2cn(-c3ccc(OC)cc3)c(=S)[nH]2)cc1 | -3.47% (inactive)
48 | CCNC(=S)Nc1ccc(OC(F)(F)F)cc1 | -17.9% (inactive)
49 | COC(=O)c1cn(C)c2ccc(S(=O)(=O)N3CC(C)CC(C)C3)cc2c1=O (stereo unspecified) | -10.9% (inactive)
50 | CCOC(=O)c1cccc(NC(=O)CN(c2ccc(C)cc2)S(=O)(=O)c2c(C)noc2C)c1 | -0.14% (inactive)
51 | O=C(Nc1ccc(OCC(=O)N2CCOCC2)cc1)c1cc(F)c(F)cc1Cl | -9.32% (inactive)
52 | CC1(OC(=O)C2CCCC2)C(=O)C=C2C=C(c3ccc(C#N)cc3)OC=C2C1=O (stereo unspecified) | 7.34% (active)
53 | CCCc1nc2sc3c(c2c(=O)n1NC(=O)CCCl)CCCC3 | -1.21% (inactive)
54 | CCc1ccc(C2N3CC4([N+](=O)[O-])CN2CC([N+](=O)[O-])(C3)C4(C)C)cc1 (stereo unspecified) | -4.31% (inactive)
55 | COc1ccc(CCc2nnc(CCC(=O)NCc3cnn(-c4ccccc4C)c3)o2)cc1 | -3.52% (inactive)
56 | COc1ccc(CN2CC[C@H]3C=CC[C@@H](C(=O)N4CCOCC4)[C@H]3C2=O)cc1OC | 5.8% (active)
57 | CCOC(=O)c1ccc(Nc2cc3ccccc3c(=O)[nH]2)cc1 | -10.6% (inactive)
58 | Cc1cc(NC(=O)CSc2nc3ccccc3n2CC(C)C)no1 | -8.27% (inactive)
59 | CC(N=Cc1nc(-c2ccccc2)oc1O)c1ccccc1 (stereo unspecified) | -4.74% (inactive)
60 | COc1ccccc1N1CCN(c2ccc([N+](=O)[O-])nc2)CC1 | -22% (inactive)
61 | Cc1ccc(NS(=O)(=O)c2ccc(C)c(NC(=O)COc3ccc4ccccc4c3)c2)c(C)c1 | -12.4% (inactive)

Reference: PubChem BioAssay AID1511 (Johns Hopkins Ion Channel Center, 2009)
